Molecules are shown by their SMILES. “And” between values parts separate entries of the source, which are not always exact repeats. Equal values may be shown once. The panel holds about 83,000 compounds, 20% with a hit somewhere; the sample as a whole holds those more often.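 Step 1: grow cells in 96-well plates. Step 2: add test compound at a single concentration. Step 3: incubate 48 h. Step 4: record percent growth.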 The source made the active and inactive calls. Rule for the calls: active = growth percent below 10; inactive = the rest.

This test deals with MDA-MB-468 breast. Description: NCI-60 one-dose screen, 48 h (100 = growth as untreated, 0 = no growth, -100 = all killed). Particulars: 10 µM unless noted.
On to `CN(C1c2ccccc2Oc2ccccc21)S(=O)(=O)c1cc(Cl)ccc1Cl`, for which the growth was 18.9% (inactive). The result for `CCc1nc2cc(/C=C/C(=O)NO)ccc2c(=O)n1CCc1ccc(OC)cc1` reads 14.1% (inactive); that for `O=C(C(=O)N1CCOCC1)c1cn(CCCn2cc(C(=O)C(=O)N3CCOCC3)c3ccccc32)c2ccccc12`, 109% (inactive); that for `CCN1C(=O)N(CC)C2SC(N/N=C/C=C/c3ccccc3OC)=NC21` (configuration not stated), 36.8% (inactive).

Regarding `O=C1NC(=O)c2c(CCCSc3nc4ccccc4c(=O)n3CCc3ccccc3)cccc21`, the growth is 112% (inactive). As to `COC1CC2CCC(C)C(O)(O2)C(=O)C(=O)N2CCCCC2C(=O)OC(C(C)CC2CCC(O)C(OC)C2)CC(=O)C(C)C=C(C)C(O)C(OC)C(=O)C(C)CC(C)/C=C/C=C/C=C1C` (configuration not stated), the growth was 23.3% (inactive).

For `CC/C(=C(/c1ccc(Cl)cc1)c1ccc(OCCN2CCCCC2)cc1)c1ccc(OC)cc1`, the growth was 26.5% (inactive).

Take `Cc1c(C(=N)C(C#N)C#N)c(=N)oc2c1ccc1ccccc12`: the growth was 54.5% (inactive). The result for `COc1ccc(-c2n[nH]c(=O)c3nc(NC(=S)Nc4ccc(Oc5ccccc5)cc4)sc23)cc1` reads 98% (inactive). Consider `NC(N)=Nc1nc2ccccc2o1`, for which the growth was 106% (inactive).

On to `CN(C)c1ccc2nc3ccc(N)cc3[n+](-c3ccccc3)c2c1`, for which the growth is -28.6% (active) and 20.2% (inactive). For `C#C[C@]1(O)CC[C@H]2[C@@H]3CC=C4c5nc(Nc6ccccc6[N+](=O)[O-])sc5CC[C@]4(C)[C@H]3CC[C@@]21C` the value was 70.7% (inactive).

The values above are taken from PubChem BioAssay (NCI).
